Drawing on PubChem BioAssay AID463082 (The Scripps Research Institute Molecular Screening Center, 2010), this text covers inhibition for 90 compounds.

In all, about 330,000 compounds went through this assay and about 4,900 (1.5%) were called active. Only a selection was taken, and actives are over-represented in it overall. Unmarked numbers belong to inactive results.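 The calls were made as follows: active = inhibition above the mean inhibition across the screen plus 3 SD (cut at about 25% in these data); inactive = the rest.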

A word on the inhibition: it is the drop in the measured response relative to a control, in per cent.

The target in this experiment is Platelet-activating factor acetylhydrolase (Homo sapiens) (UniProt Q13093). The experiment can be described thus: inhibition of plasma PAF acetylhydrolase – biochemical, fluorescence polarization, human, primary screen (AID 463082).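 Also: inhibitors block binding of the rhodamine activity-based probe so polarization drops; 0% = enzyme with DMSO and 100% = wells lacking pPAFAH.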 The conditions noted are these: recombinant pPAFAH, FP-rhodamine probe fluorescence polarization; at 3.39 µM; stronger effect = higher value. In general terms: Fluorescence polarisation rises when a labelled molecule tumbles more slowly, as on binding a larger partner.
Platelet-activating factor acetylhydrolase (Homo sapiens), sequence (Q13093 whole entry, looked up): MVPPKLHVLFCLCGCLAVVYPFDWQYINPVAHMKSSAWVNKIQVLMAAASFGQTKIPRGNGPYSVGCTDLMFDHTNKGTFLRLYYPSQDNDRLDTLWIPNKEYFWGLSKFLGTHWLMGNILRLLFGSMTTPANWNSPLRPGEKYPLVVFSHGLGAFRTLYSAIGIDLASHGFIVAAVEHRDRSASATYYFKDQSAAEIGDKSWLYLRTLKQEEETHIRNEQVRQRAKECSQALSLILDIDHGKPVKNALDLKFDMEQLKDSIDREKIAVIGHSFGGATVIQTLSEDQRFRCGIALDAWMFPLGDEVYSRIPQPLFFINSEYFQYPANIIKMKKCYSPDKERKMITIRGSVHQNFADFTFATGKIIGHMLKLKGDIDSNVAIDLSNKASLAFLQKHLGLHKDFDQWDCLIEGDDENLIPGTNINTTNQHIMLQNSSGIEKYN
For the compound `CCCc1ccc(C(=O)[C@@H]2[C@@H](C(C)=O)N3c4ccc(F)cc4C=C[C@@H]3[C@@]23C(=O)Nc2ccccc23)cc1`, the inhibition is 2.89%.
On to `Cc1ccsc1C(=O)OCC(=O)Nc1cccc(F)c1`, for which the inhibition is 31.5% (active).
In the case of `O=S(=O)(Oc1ccccc1C(=S)N1CCOCC1)c1ccc(Cl)cc1` it was 4.58%.
In the case of `COc1cc2ccccc2cc1C(=O)Nc1ccc(N2CCOCC2)cc1` it was 11.2%; in that of `CC1(C)CC(=O)C/C(=N\NC(=O)c2cccs2)C1`, 1.45%.
Take `O=C1CSc2ccc(C(=O)NCc3ccccn3)cc2N1`: the inhibition was 0.84%.
With `CCOC(=O)CNC(=O)/C(=C\c1ccc(F)cc1)NC(=O)c1ccccc1` the figure was -2.32%.
With `COc1ccc(CNC(=O)Cc2ccc(-c3ccccc3)cc2)cc1OC` the figure was 31.1% (active); with `CCOC(=O)c1c(C)oc2ccc(OCC(=O)N(CC)CC)cc12`, -9.45%; with `C/C(=N\NC(=O)COc1ccc(C)cc1[N+](=O)[O-])c1ccc2c(c1)OCCO2`, 4.11%.
In the case of `Cc1c(S(=O)(=O)NCc2ccccc2)c(=O)n(C)c(=O)n1C` it was 3.56%; in that of `Cc1c(CC(=O)N2CCN(C(=O)C3COc4ccccc4O3)CC2)c(=O)oc2c(O)c(O)ccc12` (stereo not given), 80.7% (active).
Consider `CCN(Cc1ccccc1)C(=O)Cc1ccc(OC)c(S(=O)(=O)N2CCOCC2)c1`, for which the inhibition is -1.51%.
With `CN(C)S(=O)(=O)N1CCC(Oc2cccc(C(=O)NCCCC3CCCC3)c2)CC1`, the inhibition is 3.19%.
For `CCC(=O)Nc1ccccc1N1CCN(S(C)(=O)=O)CC1`, the inhibition is 1.48%.
For the compound `O=C(NCCc1ccco1)c1nn(Cc2ccccc2)c(=O)c2ccccc12`, the inhibition is 1.41%.
In the case of `CCCCN(C)CCC(=O)Nc1ccc(Cl)cc1` it was 1.11%.
In the case of `Cc1ccc(C(=O)Nc2ccc3c(c2)OCO3)cc1S(=O)(=O)N1CCCCC1` it was 14.5%; in that of `CC(=O)Oc1c(C(=O)c2nnc(C)o2)c(=O)n(Cc2ccccc2)c2ccccc12`, 4.19%.
With `CC1CC1C(=O)OCC(=O)Nc1cccc(F)c1` (stereo not given) the figure was 13.3%.
Turning to `Cc1ccccc1C(=O)Nc1cccc(-c2nnc(SCC(=O)O)n2C)c1`, the inhibition was -1.6%.
With `Cc1ccn2c(=O)nc(SCC(=O)NCc3ccc(F)cc3)nc2c1` the figure was 26.8% (active); with `Cc1cc(C)c(C2C3=C(Nc4c2c(C)nn4-c2ccccn2)c2ccccc2C3=O)c(C)c1` (stereo not given), -8.35%.
For the compound `Nc1nc(Br)c2ccccc2c1-c1ccc(F)cc1`, the inhibition was 29.3% (active).
In the case of `Cc1ccc(NC(=O)c2csc3c2CCCC3)cc1` it was 1.78%.
With `CN(CC(=O)N1CCN(c2ccccc2)CC1)S(=O)(=O)c1cccs1` the figure was -1.58%; with `Cn1c(=O)c2c(nc(N3CCCCCC3)n2CC(O)COc2ccc(Cl)cc2)n(C)c1=O` (stereo not given), 4.56%; with `CCN1CCN(C(=O)CCN2C(=O)c3ccccc3C2=O)CC1`, -1.23%.
With `O=C(CCCN1C(=O)/C(=C/c2ccco2)SC1=S)Nc1ccccc1` the figure was 25.9% (active); with `CCCN(CC(=O)Nc1ccccc1C)C(=O)c1ccc2[nH]c3c(c2c1)CC(C)CC3` (stereo not given), 2.57%; with `Cc1ccc(C2C3=C(Nc4[nH]n(-c5ccccc5)c(=O)c42)c2ccccc2C3=O)cc1` (stereo not given), 34.5% (active).
Take `COc1cccc(/C=C2\Sc3ccc(C(=O)NCC4CCCO4)cc3N(C)C2=O)c1` (stereo not given): the inhibition was 8.27%.
With `COc1cccc(-c2coc3cc4oc(=O)c(CC(=O)O)c(C)c4cc23)c1` the figure was 2.78%; with `O=C1Cc2cc(S(=O)(=O)Nc3cccc(F)c3)ccc2N1`, 24.4%.
For the compound `C=CCn1c(N)cc(=O)nc1SCC(=O)Nc1cccc2ccccc12`, the inhibition was 0.51%.
As for `Cn1c(=O)c(C(=O)Nc2ncccn2)c(O)c2ccccc21`, the inhibition is 1.18%.
With `O=C(COC(=O)Cc1ccc([N+](=O)[O-])cc1)NC1CCCCCC1` the figure was 12.4%.
With `Cc1ccc(S(=O)(=O)NCc2cn3ccsc3n2)c(C)c1` the figure was 3.63%; with `O=C(Nc1cccc(S(=O)(=O)NC2=NCCC2)c1)C1CCCCC1`, 3.38%.
With `Cc1cc(S(=O)(=O)Nc2ccc(C(=O)NCC(c3ccco3)N3CCCC3)cc2)ccc1F` (stereo not given) the figure was -0.43%; with `O=C(NCCc1ccccn1)c1cc(C(=O)C2CCCCC2)c[nH]1`, 4.41%; with `Cc1cc(C)cc(N(CC(=O)NC2CCCC2)C(=O)CCC(=O)Nc2nccs2)c1`, 1.33%.
In the case of `CCOC(=O)c1sc(NC(=O)C2CSC3(C)CCC(=O)N23)nc1C` (stereo not given), the inhibition is 0.96%.
As for `COc1ccccc1N1CC(C(=O)NCCN2C(=O)S/C(=C\c3cccnc3)C2=O)CC1=O` (stereo not given), the inhibition is 4.51%.
With `COCCN1C=C2C(=O)C(C)(OC(=O)C3CCCC3)C(=O)C=C2C=C1c1ccsc1` (stereo not given) the figure was 5.4%.
With `COc1cccc(C(=O)N2CCCC(CCC(=O)NCc3ccc(F)c(F)c3)C2)c1` (stereo not given) the figure was 1.9%; with `CCn1c(Cc2cccs2)nnc1SCC(=O)c1ccc(C)cc1`, 9.49%.
As for `CS/C(=C\C(=O)c1ccco1)Nc1ccccc1Cl`, the inhibition is 3.63%.
As to `O=[N+]([O-])C(=c1ccc2c(c1)N1C3=C(CCCC3)CC3CCCCC31N=2)[N+](=O)[O-]` (stereo not given), the inhibition was 33.6% (active).
`CCCCC1=CC2=CC(=O)C(C)(OC(=O)CC)C(=O)C2=CN1CCCOC(C)C` (stereo not given): the inhibition is -0.51%.
In the case of `CCCCCCCCCCCCCCCC(=O)OC/C=C(C)/C=C/C=C(C)/C=C/C1=C(C)CCCC1(C)C` it was 25.7% (active).
With `CC(=O)c1ccc(-c2ccc(Cn3c(C)nc4cc(N)c(C)nc43)cc2)cc1` the figure was 3.76%.
In the case of `NC(=O)c1ccsc1NC(=O)COC(=O)COc1ccc(C=O)cc1` it was 7.9%; in that of `CC(NS(=O)(=O)c1ccc(Br)cc1)C(=O)NCC1CCCO1` (stereo not given), 1.93%; in that of `CC1CCCCC1NC(=O)COC(=O)Cc1ccc(Cl)cc1` (stereo not given), 35.3% (active).
As to `CCn1cc(C(=O)NCCC(=O)NCCO)c(=O)c2cc3c(cc21)OCO3`, the inhibition was 4.78%.
`CC(=O)Nc1cccc(C(=O)OCC(=O)Nc2nnc(-c3ccccc3)o2)c1`: the inhibition was 5.98%.
With `COc1ccc(S(=O)(=O)Nc2cccc3c2O[C@H](CN(C)S(=O)(=O)c2ccc(OC)cc2)[C@@H](C)CN([C@H](C)CO)C3=O)cc1` the figure was 3.76%; with `O=C(Nc1ccccc1C(=O)N1CCOCC1)c1ccc(CSc2ccccc2)cc1`, 4.67%.
In the case of `Cc1ccc(S(=O)(=O)NCC(=O)NNC(=O)c2ccc(Br)cc2)cc1C` it was -3.03%; in that of `Clc1ccccc1CSc1nnc(-c2ccco2)c(-c2ccco2)n1`, 74.6% (active); in that of `CCOC(=O)NNc1cc(C(F)(F)F)ccn1`, 3.11%.
With `NS(=O)(=O)c1cccc(NC(=O)CSc2nc3ccccc3n2-c2ccccc2)c1` the figure was 33.2% (active); with `COc1ccc(S(=O)(=O)N(C)CC(=O)N2CCCC2)cc1`, -1%.
Turning to `O=C(CSc1ncnc2c1oc1ccccc12)NC1CCCC1`, the inhibition was -0.51%.
In the case of `CCOC(=O)c1nc(Nc2ccc(C(=O)OC)cc2)c2ccccc2n1` it was -0.04%; in that of `COc1ccc(-c2csc3ncnc(N4CCN(S(=O)(=O)c5cccc(F)c5)CC4)c23)cc1`, 3.15%; in that of `CCCCNC(=O)CCn1c(=O)c2ccccc2n(Cc2cc(C)ccc2C)c1=O`, 1.95%.
With `COC(=O)C1(CCSC)NC(c2ccc(OC)cc2OC)C2C(=O)N(c3cccc(C(C)=O)c3)C(=O)C21` (stereo not given) the figure was 8.06%.
In the case of `CC(=O)N1CCN(C(=O)c2cc(-c3ccc(Cl)s3)nc3ccccc23)CC1`, the inhibition was 3.56%.
In the case of `CC(C)C(O)C1CCN(Cc2nc(Cc3ccccc3Cl)no2)CC1` (stereo not given) it was 1.22%.
With `COc1ccc(C(CNC(=O)c2ccc(NS(=O)(=O)c3ccc(F)c(C)c3)cc2)N(C)C)cc1` (stereo not given) the figure was 7.73%.
With `CCOC(=O)[C@H]1[C@H]2COc3ccc(C)cc3[C@@H]2N2C(=O)CN(Cc3ccc(F)cc3)C(=O)[C@@]12C` the figure was -0.02%.
`Cc1ccc(/C=N/NC(=O)c2cc3ccccc3cc2O)o1`: the inhibition was 57.2% (active).
As to `Cc1cccc(NC(=S)NCCc2ccc(F)cc2)c1C`, the inhibition was 3.05%.
With `CCOc1cccc2c1OC1(CCCCC1)N1N=C(c3cccnc3)CC21` (stereo not given) the figure was 8.14%; with `Cc1cc(/C=N/Nc2ccc([N+](=O)[O-])cn2)c(C)n1-c1cccc(C(=O)O)c1`, 66.3% (active); with `COC(=O)c1cccc(N(C(=O)c2ccco2)C(C(=O)NC2CCCC2)c2ccco2)c1` (stereo not given), -7.26%.
Regarding `O=[N+]([O-])c1ccc(N2CCN(S(=O)(=O)c3ccccc3)CC2)cc1N1CCc2ccccc2C1`, the inhibition is -4.15%.
Turning to `COc1ccccc1NC(=O)Nc1nnc(Cc2ccc(F)cc2)s1`, the inhibition is 1.88%.
In the case of `O=C(Nc1ccc(-c2ccc3nncn3n2)cc1)C1CCCCC1` it was 3.72%; in that of `Nc1ccc2nc3c(=O)[nH]c(=S)[nH]c3nc2c1`, 47.8% (active).
With `COc1cc(-c2noc(C3CCCN(S(=O)(=O)c4cccc(Cl)c4)C3)n2)cc(OC)c1OC` (stereo not given) the figure was 1.19%; with `CCOc1ccccc1NS(=O)(=O)c1c[nH]c(C(=O)OC)c1`, -0.19%.
`O=[N+]([O-])c1cc(S(=O)(=O)CCCN2CCOCC2)ccc1F`: the inhibition was 0.16%.
With `COc1cccc(CNC(=O)C2CCCN(S(=O)(=O)N3CC(C)CC(C)C3)C2)c1` (stereo not given) the figure was 2.82%.
With `COc1ccc(NC(C)=O)cc1NC(=O)CN1CCN(C2c3ccccc3-c3ccccc32)CC1` the figure was 7.04%.
With `Cc1cccc(-n2c(C)cc(/C=N/NC(N)=S)c2C)c1` the figure was -4.16%; with `CC(=O)Nc1ccc(S(=O)(=O)Nc2nc(-c3ccc(C(C)(C)C)cc3)cs2)cc1`, 25.1% (active).
`CC(Oc1cc2oc(=O)c3c(c2cc1Cl)CCCC3)C(=O)NCc1ccncc1` (stereo not given): the inhibition is 7.32%.
